# An excerpt weighted towards active compounds, which were near 19% of everything screened.
# ELG1 DNA repair: blocks ELG1-dependent DNA repair in HEK293T cells. AID 504467. actives 2.3% (n = 330,000). HEK293T ELG1-luciferase reporter, luminescence, 16 h; DNA damage induced by 5-fluorouridine. Potency, µM (titrated, usually from 46.1 µM), inactives show top-dose activity change, negative = inhibition, hits mostly inhibitors; further: potency means the concentration at half of the fitted maximal effect; nearly all actives have a fitted effect of over 55% in size
#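 Cells (2,000 per well) received 5-fluorouridine plus test compound or DMSO and were incubated 16 hr at 37 °C, 5% CO2. Luciferase activity was read by luminescence 30 min after ONE-Glo addition; signal suppression marked inhibition of damage-induced ELG1 function.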
# TDP1 cell noCPT: qHTS for Inhibitors of human tyrosyl-DNA phosphodiesterase 1 (TDP1): qHTS in cells in absence of CPT. actives 15% (n = 420,000). DT40 Tdp1-/- hTDP1 cells, no CPT, ATP luminescence, 48 h. Potency, µM (series often up to 46.2 µM), without a hit: at the top dose activity change, negative = growth inhibition, usual class: inhibitors; further: potency means the concentration at half of the fitted maximal effect; nearly all actives have a fitted effect of over 55% in size
#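 No-CPT arm: Tdp1-/-;hTDP1 DT40 cells (400/well) plus compounds, incubated ≥48 hr at 37 °C. Readout CellTiter-Glo luminescence.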
# HT1080 IDH1KD tx: HT-1080 IDH1 knockdown cell toxicity (counter line); HT-1080 IDH1 knockdown viability, ATP luminescence, 48 h; Potency, µM (series often up to 46.1 µM), for inactives: at the top dose activity, negative = toxicity, hits mostly cytotoxic; actives 2% (n = 360,000);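 further: potency means the concentration at half of the fitted maximal effect; 0% = DMSO wells and -100% = cell-free medium wells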
#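 Using the IDH1-knockdown HT-1080 line run in the same batch and compound series as the NT line, viability after 48 h at 37 °C was determined by CellTiter-Glo luminescence and expressed as % activity.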
# IL1B secr inh: blocks inflammasome-driven IL-1 beta release | THP-1 LPS/ATP IL-1B secretion, AlphaLISA, 16 h; active compounds read low | activity change, % at 57.5 µM | actives 4.7% (n = 360,000); in the data active means activity change below about -50%; inconclusive means mostly about -30% to -49%
#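 THP-1 cells pretreated 1 hr with compounds (up to 57.5 uM final), then stimulated with LPS (250 ng/mL final) plus ATP (1.25 mM final); secreted IL-1B measured by AlphaLISA after 16 hr, decreased signal indicating inhibition.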
# HT1080-NT tox: kills 2HG-producing HT-1080-NT fibrosarcoma cells; HT-1080-NT fibrosarcoma viability, CellTiter-Glo ATP luminescence, 48 h; Potency, µM (top dose mostly 46.1 µM), without a hit: at the top dose activity, negative = less viability, actives largely listed as cytotoxic; actives 1.6% (n = 360,000); AID 686970;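 further: NT is the 2HG producing partner of a matched IDH1 knockdown line; potency means the concentration at half of the fitted maximal effect; 0% = DMSO-treated cells and -100% = media-only wells without cells; nearly all actives have a fitted effect of over 55% in size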
#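 Toxicity toward the 2HG-producing NT line was scored as %Activity, normalised to DMSO and no-cell wells, from CellTiter-Glo luminescence after 48 hours' treatment.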
# TDP1 cell CPT: growth inhibition of DT40 Tdp1-/-;hTDP1 cells with camptothecin (screen for TDP1 inhibitors); chicken DT40 Tdp1-/-;hTDP1 cells + 20 nM CPT, ATP luminescence, 48 h; Potency, µM (titrated, usually from 46.2 µM), without a hit: at the top dose activity change, negative = growth inhibition, most hits filed as inhibitors; actives 12% (n = 420,000); AID 686979; further: potency means the concentration at half of the fitted maximal effect; nearly all actives have a fitted effect of over 55% in size
#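 Cell growth measured by CellTiter-Glo luminescence after a minimum 48 h, 37 C compound exposure with 20 nM CPT in Tdp1-knockout DT40 cells stably expressing hTDP1, seeded 400/well; qHTS titration format.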
# An asterisk follows results filed as active; u = inconclusive; x = no result given; ! = not active in a repeat; [ ] = dose if it differs, or a comment. Unless noted, the call rests on the fitted dose curve; in most records, active means well fitted curve in the direction sought with a large enough effect; inconclusive means small, poorly fitted or top-dose-only effect, or another doubt; inactive means no such curve, though single readings can be large; an effect the other way counts as inactive or inconclusive. Unless noted, on the % scale 0 is the no-effect control and ±100 the full control effect.
SMILES,ELG1 DNA repair,TDP1 cell noCPT,HT1080 IDH1KD tx,IL1B secr inh,HT1080-NT tox,TDP1 cell CPT
CC1=C(C(=O)OC(C)C)C(C)C(C(=O)OC(C)C)=C(C)N1,u,u,3%,u,6%,11µM*
COc1ccc(-n2c(=O)cnc3cnc(N4CCN(C)CC4)nc32)cc1,x,2%,x,x,x,3%
Cc1nc2cnc(Oc3cccc(Cl)c3)nc2n(CCc2ccccc2)c1=O,x,u,x,x,x,-18%
Cc1ccc(S(=O)(=O)c2nnn3c2nc(NC2CCCCCC2)c2sccc23)cc1C,x,21µM*,x,x,x,15µM*
COc1cc(CCCN2C(=S)NC[C@@H]2c2ccccc2)cc(OC)c1OC,0%,16µM*,-4%,1,4%,26µM*
C[C@H](OC(=O)N1CCN(C(c2ccccc2)c2ccccc2)CC1)[C@@H]1O[C@@]2(C)CCC[C@H]1O2,12%,u,-26%,-27,-21%,u
O=C(C[C@@H]1C/C=C\CCCC(=O)OC[C@@H]2CCCN2C1=O)N[C@H](CO)Cc1ccccc1,15%,-8%,11%,1,14%,4%
O=C(NCc1cccs1)c1ccc2c(c1)sc1nc(-c3ccccc3)cn12,x,23µM*,x,x,x,18µM*
CCCN(C(=O)COC(=O)Cn1c(=O)oc2ccccc21)c1c(N)n(Cc2ccccc2)c(=O)[nH]c1=O,u,-5%,3%,12,-7%,-11%
CC(Nc1nc(-c2ccc(F)cc2)cs1)c1nc2cc(Cl)c(N3CCCCC3)cc2n1CCCO (stereo not given),x,5.8µM*,u,-7,2%,7.3µM*
COc1ccc(CN(C)C(=O)/C=C/[C@H]2O[C@@H](n3cc(C)c(=O)[nH]c3=O)C[C@@H]2O)cc1OC,x,0%,u,-10,12%,4%
CC(C(=O)OCC(=O)c1ccccc1)N1C(=O)C2C3CCC(C3)C2C1=O (stereo not given),3%,-23%,27%,24,15%,-9%
COc1ccc2c(c1)OCC(Cc1ccc(OC)c(O)c1)C2=O (stereo not given),x,0.58µM*,x,x,x,0.73µM*
Cc1ccc(C(=O)N2[C@@H]3CN(C)C(=O)[C@@]2(Cc2ccccc2)[C@H]2C(=O)N(C)C(=O)[C@@H]32)cc1,x,2%,15%,-3,12%,8%
Cc1cccnc1NC(=O)c1ccc2c(c1)OCCO2,u,-9%,14%,-5,11%,1%
CC1=C(C(=O)N(C)C)CC(CC(=O)NCC2CCCCC2)C(=O)N1Cc1ccccc1 (stereo not given),x,-14%,2%,1,-3%,-13%
O=C(CSc1nc(-c2ccccc2F)nc2cc(=O)[nH]n12)Nc1cccc(C(F)(F)F)c1,x,-19%,x,x,x,u
CCOC(=O)c1[nH]c(C)c(CCC(=O)Nc2ccc(C)cc2Cl)c1C,x,-27%,x,x,x,-30%
CCOc1ccc(OCC)c(Nc2nc3ccc(C(=O)c4ccccc4)cc3n3cnnc23)c1,x,-10%,x,x,x,-20%
CC(C)CCNC(=O)CCC(=O)NNc1nc2ccccc2c2nc(-c3ccccc3)nn12,2%,21µM*,-8%,-2,-12%,21µM*
NC1=NC2=C(CCCC2)C2(CCCCC2)S1,-28%,u,u,-65*,u,u
COc1ccccc1-c1cncnc1Nc1ccccc1,x,-5%,x,x,x,u
O=C(C[n+]1cccc(NC(=O)c2ccccc2)c1)c1ccc(NC(=O)c2ccccc2)cc1,12%,u,-11%,u,-8%,23µM*
Cc1c(C2(O)CCCCC2)[nH]c2cc(C(F)(F)F)ccc12,-7%,16µM*,u,-65*,u,21µM*
CC(C)c1ccc(-c2nn(-c3ccccc3)cc2C(=O)NCC2CCCO2)cc1 (stereo not given),u,u,-30%,-80*,u,-104%
SMILES,ELG1 DNA repair,TDP1 cell noCPT,HT1080 IDH1KD tx,IL1B secr inh,HT1080-NT tox,TDP1 cell CPT
CCC(/C=C/C(C)C1CCC2C3CCC4=CC(=O)CC[C@@]4(C)C3CC[C@@]12C)C(C)C (stereo not given in full),x,4%,x,x,x,-9%
Cc1noc(-c2ccc(Cl)cc2)c1C(=O)O/N=C(\N)c1ccc(C(C)(C)C)cc1,u,u,u,-66*,u,u
CCSc1nc2ccc(OC)cc2cc1C#N,u,-11%,10%,-1,6%,9%
COc1cc2oc(=O)cc(-c3ccc(-c4ccc(O)cc4)cc3)c2c(OC)c1OC,u,18µM*,-23%,-14,-22%,u
OC[C@@H]1CN(Cc2ccccc2)C[C@H](n2cnc3c(Nc4ccccc4)ncnc32)O1,x,-22%,13%,-13,-12%,-20%
CC(C)c1ccc(NC(=O)c2ccc3c(c2)CCCN3S(C)(=O)=O)cc1,x,4.1µM*,x,x,x,6.5µM*
Cc1ccc(Cn2c(C(C)Nc3nc(C)cs3)nc3cc(Cl)c(Cl)cc32)cc1 (stereo not given),x,u,0%,16,-23%,u
C=CCSc1nccc(-c2nn(-c3ccc(C)cc3)ccc2=O)n1,7.3µM*,5.8µM*,u,-25,u,7.3µM*
O=C(c1cccc(OC2CCN(Cc3ccc(F)cc3Cl)CC2)c1)N1CCCC1,-28%,u,-3%,14,-12%,21µM*
Cn1cnnc1SCC(C)(C)NS(=O)(=O)c1ccc(Cl)cc1,9%,2%,3%,-8,0%,11%
CCOC(=O)c1[nH]c2ccccc2c1NC(=O)CC(C)C,-11%,2%,1%,-14,0%,-4%
C[C@H]1CN=C(N(C)C)N1CCc1cccc(F)c1,2%,-7%,4%,20,-7%,3%
Cc1ccc(-c2nc3ccc(Cl)cn3c2Nc2ccccc2)o1,x,u,1%,x,20%,u
CC1(C(=O)NS(=O)(=O)C2CC2)CCCN(C(=O)c2ccc(F)c(Cl)c2)C1 (stereo not given),x,5.2µM*,7%,16,u,5.8µM*
CCCCn1cnc2c(c(-c3ccccc3)c(-c3ccccc3)n2Cc2ccco2)c1=N,u,-16%,-16%,-73*,-20%,-3%
Cc1oc2ccc(O)c(CN3CCN(C)CC3)c2c1C(=O)Nc1cccc(C(F)(F)F)c1,x,u,x,x,x,15µM*
CN(C)/C=C/C(=O)c1ccc(Cl)c([N+](=O)[O-])c1,12%,u,-4%,-96*,5%,-8%
Cc1ccc(/C=C2\C(=O)ON=C2c2ccccc2)o1,0%,0%,9%,0,6%,-8%
O=S(=O)(Cc1ccccc1)c1cnc2ccccc2n1,2%,16µM*,u,-89*,u,16µM*

# Assay outcomes as filed in PubChem BioAssay.
